ATXN2 expr inh = inhibitors of ATXN2 expression. HEK-293 ATXN2-luciferase reporter, luminescence, 24 h. Potency, µM (doses to about 57 µM), without a hit: at the highest dose activity change, negative = inhibition, usual class: inhibitors. 360,000 tested, 0.72% active. AID 1745845; further: on the % scale 0 is the no-effect control and ±100 the full control effect; nearly all actives have a fitted effect of over 55% in size
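qHTS (up to 57 uM final) was run with 24 h compound exposure of reporter cells at 37 °C. Each well was multiplexed: SteadyGlo luminescence measured ATXN2-luciferase expression after a fluorogenic Gly-Phe-AFC viability readout (25 uM final).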
KB-V1 MDR tox = kills drug-selected multidrug resistant KB-V1 cells. KB-V1 MDR cells viability, CellTiter-Glo, 72 h. Potency, µM (doses to about 46.1 µM), actives largely listed as cytotoxic. 400,000 tested, 3.4% active. AID 1347076; further: on the % scale 0 is the no-effect control and ±100 the full control effect; nearly all actives have a fitted effect of over 60% in size
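KB-V1, DMEM (no phenol red) + 10% FBS; cpd pin-transferred, titration series; 72 h, 37 degrees C; CellTiter-Glo, luminescence. Data normalized, curve-fit.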
HT1080 IDH1KD tx = kills HT-1080 cells with IDH1 knockdown; 360,000 tested, 2% active; HT-1080 IDH1 knockdown viability, ATP luminescence, 48 h; AID 686971; Potency, µM (highest dose often 46.1 µM), without a hit: at the top dose activity, negative = toxicity, most hits filed as cytotoxic;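 further: 0% = DMSO wells and -100% = cell-free medium wells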
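IDH1KD HT-1080 cells, 750/well, RPMI + 5% FBS; compound pinned after 2 h settling; 48 h, 37 °C; CellTiter-Glo luminescence; % activity normalised to DMSO and no-cell wells; curves fitted, classed by r2 and efficacy.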
KB-3-1 tox = kills parental KB-3-1 adenocarcinoma cells | KB-3-1 viability, CellTiter-Glo ATP luminescence, 72 h | Potency, µM (titrated, usually from 46.1 µM), most hits filed as cytotoxic | 400,000 tested, 1.4% active | AID 1347075; further: on the % scale 0 is the no-effect control and ±100 the full control effect; nearly all actives have a fitted effect of over 60% in size
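Viability of parental KB-3-1 cells, measured by CellTiter-Glo luminescence, followed a 72 h incubation at 37 °C with pinned compounds in phenol-red-free DMEM containing 10% FBS.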
ATXN viability = viability counter-screen for ATXN expression inhibitors; S2 cells (HEK-293 line with an ATXN2-luciferase reporter) viability, CellTiter-Fluor protease fluorescence, 24 h; Potency, µM (titrated, usually from 56.7 µM), usual class: cytotoxic; 400,000 tested, 0.49% active; AID 651635; further: nearly all actives have a fitted effect of over 40% in size
HT1080NT lethal = kills 2HG-producing HT-1080-NT fibrosarcoma cells; 360,000 tested, 1.6% active; Potency, µM (top dose mostly 46.1 µM), without a hit: top-dose activity, negative = less viability, usual class: cytotoxic; HT-1080-NT fibrosarcoma viability, CellTiter-Glo ATP luminescence, 48 h;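 further: NT is the 2HG producing partner of a matched IDH1 knockdown line; 0% = DMSO-treated cells and -100% = media-only wells without cells; nearly all actives have a fitted effect of over 55% in size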
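Compounds were tested in concentration-response format on HT-1080-NT cells for 48 hours at 37 degrees C. Cell viability came from CellTiter-Glo luminescence; curves were classified by r2, response magnitude and activity.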
Numbers without * were called inactive; i = inactive; ? = inconclusive; / = no result shown; [ ] = another dose, or the depositor's remark. Hits are enriched below; roughly 6.2% of the tested compounds scored in any of these assays. The call rests on the fitted dose curve; in most records, active means well fitted curve in the direction sought with a large enough effect; inconclusive means small, poorly fitted or top-dose-only effect, or another doubt; inactive means no such curve, though single readings can be large; an effect the other way counts as inactive or inconclusive. Potency means the concentration at half of the fitted maximal effect.

SMILES	ATXN2 expr inh	KB-V1 MDR tox	HT1080 IDH1KD tx	KB-3-1 tox	ATXN viability	HT1080NT lethal
CC1CCN(S(=O)(=O)c2cc(C(=O)N3CCN(c4ccccc4F)CC3)n(C)c2)CC1	-3%	?	/	i	i	/
Cc1cc2c(cc1C)-n1nnnc1C(N(C)Cc1ccccc1)C(=O)N2 (centres undefined)	/	?	-2%	i	/	-6%
O=C(Nc1ccc(S(=O)(=O)NC2=NCCCCC2)cc1)c1ccc([N+](=O)[O-])s1	?	?	?	6.5µM*	i	?
COc1ccccc1N1CCN(S(=O)(=O)CCNC(=O)Cc2ccc(F)cc2)CC1	-13%	18µM*	?	?	i	-27%
CCOc1ccc(NC(=S)Nc2ccc(OCC)cc2)cc1	10%	i	6%	i	i	28%
CC1=CC(C)(C)Nc2ccc(OC(=O)c3ccco3)cc21	32µM*	i	?	i	?	2.8µM*
O=C1/C(=C/c2ccc([N+](=O)[O-])cc2)C=C(c2ccccc2)N1c1ccccc1	-2%	i	-10%	i	i	-3%
CCN(c1cccc(C)c1)S(=O)(=O)c1ccc(-c2cc(C)no2)s1	/	?	?	4.6µM*	?	?
CC(C)c1ccc(S(=O)(=O)Nc2cc3c(cc2NCc2ccccc2)n(C)c(=O)n3C)cc1	46%	?	/	23µM*	i	/
Cn1c(CN2CCOCC2)nc2cc(NC(=O)c3ccc(F)cc3)ccc21	-17%	16µM*	0%	i	i	-10%
CC1=CC(O)=NS(=O)(=O)O1	/	i	/	?	/	/
CCOc1ccc(NC(=O)NCc2ccc3c(c2)CCN3C(C)=O)cc1	-9%	i	/	i	i	/
CN1C2=CC=CC=CC2=[N+](C)C12C([N+](=O)[O-])=CC(=[N+]([O-])[O-])C=C2[N+](=O)[O-] (centres undefined)	3%	i	2.1µM*	i	i	?
CCc1ccc(C(=O)Nc2cc(CN3CCN(C)CC3)cc(C(F)(F)F)c2)cc1C#Cc1cnc2ccnn2c1	24µM*	/	/	/	/	/
O=c1oc2ccccc2c(N2CCCCC2)c1CN1CCCC1	-1%	23µM*	-18%	i	i	7%
CCOC(=O)COc1cccc2c(=O)n(CC(=O)NCc3ccc(F)cc3)ccc12	/	1.5µM*	1µM*	0.58µM*	?	1.2µM*
COc1cccc(C(C(=O)NC2CCCC2)N2CCN(c3ncccc3C#N)CC2)c1OC (centres undefined)	/	?	-1%	i	/	7%
S=C1NC[C@H](CC2CCCCC2)N1CC1CCCCC1	32µM*	i	?	i	18µM*	?
COCCn1c(-c2ccccc2)c(C)n2c3c(=O)n(C)c(=O)n(C)c3nc12	-11%	?	/	i	i	/
COc1ccc(-c2nc3ccc(C)cn3c2Nc2ccc3c(c2)OCO3)cc1	24%	?	/	i	i	/
CCCc1nc(NCc2ccccn2)c2nnn(Cc3ccccc3F)c2n1	-14%	2.9µM*	2%	?	i	5%
N#C/C(=C/c1ccc(N2CCCCCC2)o1)c1ccc(F)cc1	?	?	9.2µM*	?	?	?
CC(=O)NC(c1ccc(Cl)cc1)c1ccc2cccnc2c1O (centres undefined)	/	?	?	i	?	?
COc1ccc(S(=O)(=O)N(CC(=O)Nc2ccc(S(=O)(=O)N3CCOCC3)cc2)c2ccccc2)cc1	-10%	5.2µM*	-15%	?	i	-11%
CC(C)CC(=O)Nc1cc(-c2ccccc2F)nn1-c1ccccc1	-20%	i	/	i	i	/
SMILES	ATXN2 expr inh	KB-V1 MDR tox	HT1080 IDH1KD tx	KB-3-1 tox	ATXN viability	HT1080NT lethal
CN(CC(=O)Nc1cccc(F)c1)C(=O)c1cn(-c2ccccc2)nc1-c1ccc(Cl)cc1	/	i	?	i	?	21µM*
Cn1c(-c2cccc(Br)c2)cnc1NCc1cccc(F)c1	-22%	i	/	?	i	/
CCC(CC)c1nc(C#N)c(NCc2ccccc2)o1	-3%	?	?	15µM*	i	?
COC(=O)CN1C(=O)S/C(=C/c2cc(C)n(C)c2C)C1=O	36%	16µM*	-4%	i	i	-14%
COc1ccccc1NS(=O)(=O)c1ccc(-c2cc(C)no2)s1	/	?	?	7.3µM*	i	?
O=C(COc1ccc(F)cc1)N(c1ccccn1)C1CCCCC1	-2%	21µM*	17%	i	i	1%
COc1ccc(OC)c(C2=Nn3c(nnc3-c3cc(C)[nH]n3)SC2)c1	2%	?	-14%	i	?	-22%
COc1ccc(-c2nc3ccccc3s2)cc1NC(=O)c1ccc(C#N)cc1F	5%	i	/	i	i	/
COc1ccc(C(=O)NC(Nc2ccccc2)C(Cl)(Cl)Cl)cc1 (centres undefined)	-17%	8.2µM*	-18%	?	i	-6%
COc1cc(OC)c(C(=O)OCC(=O)N2CCN(S(=O)(=O)c3ccc(C)cc3C)CC2)cc1OC	-4%	16µM*	0%	i	i	13%
COc1ccc(N(CC(=O)Nc2cc(C)ccc2C)S(=O)(=O)c2c(C)noc2C)cc1	-10%	?	-26%	?	i	-6%
COc1ccc(-n2nc(CCC(=O)N(C)O)cc2-c2ccc(Cl)cc2)cc1	?	/	/	/	i	/
CCCCCn1c(=O)c2ccccc2n2c(CCl)nnc12	?	?	23µM*	?	i	23µM*
COC(=O)C1CCCCN1Cc1ccc2c(c1)CN(C(=O)c1ccc(F)cc1)CCO2 (centres undefined)	/	/	/	/	i	/
CCOC(=O)Cn1c(=O)oc2cc(S(=O)(=O)N3CCN(c4ccccc4F)CC3)ccc21	-11%	i	/	i	i	/
N#CCc1nc2c3c4c(sc3ncn2n1)CCCC4	/	?	3%	2.3µM*	i	3%
COc1cccc(NC(=O)CSC2=Nc3ccccc3C3=NC(CC(=O)NCCc4ccccc4)C(=O)N23)c1 (centres undefined)	7%	?	/	i	?	/
O=[N+]([O-])c1ccc(OCC2CC(c3ccccc3)=NO2)cc1 (centres undefined)	26%	i	7%	i	i	9%
Cc1cnc(-n2ncc(C(=O)NCCN3CCOCC3)c2-c2cccs2)nc1-c1ccc(F)cc1	/	/	/	/	i	/
CCOc1ccc(NS(=O)(=O)c2ccc3c(c2)oc(=O)n3C)cc1	1%	15µM*	6%	i	i	-1%

Screens from PubChem BioAssay.
